Test results reported in PubChem BioAssay (NCATS).
Values joined by “and” are separate entries in the source; they are usually repeats but may differ in a detail not shown here. Identical values can stand only once. Inconclusive results are not listed. Active and inactive are the calls of the source. Unless noted, calls follow the shape of the dose curve; as a rule, active = well fitted curve in the direction sought with a large enough effect; inconclusive = small, poorly fitted or top-dose-only effect, or another doubt; inactive = no such curve, though single readings can be large; an effect the other way counts as inactive or inconclusive.

Legend:
[1] = Cell Viability - NIH 3T3 (AID 541); conditions: NIH 3T3 cell viability, qHTS; activity change, negative = cytotoxicity: at 92.2 µM (top of the series);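 also: plate controls were DMSO alone for no effect and tamoxifen positive control for full effect; nearly all actives have a fitted effect of over 25% in size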
Outline: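 Mouse NIH 3T3 fibroblasts, 1000 cells/well, rested 5 hr at 37 °C, then exposed to compound for 40 hr at 37 °C in complete medium. Viability read as intracellular ATP by CellTiter-Glo luminescence; AC50 from Hill-equation fits of concentration-response data.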

[2] = Cell Viability - SH-SY5Y (AID 544); conditions: SH-SY5Y neuroblastoma cell viability; viability change, negative = cytotoxic: at 92.2 µM (top of the series);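 also: 0% = DMSO alone and -100% = 100 µM tamoxifen; nearly all actives have a fitted effect of over 55% in size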
Outline: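 SH-SY5Y human neuroblastoma cells (1500/well) incubated 5 h, then compound-treated 40 h at 37 °C in complete medium. Viability read as intracellular ATP by CellTiter-Glo luminescence after 20 min; AC50 from Hill-equation fits of qHTS concentration-response.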

[3] = Cell Viability - LYMP2-001 (AID 921);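 also: 0% = DMSO only and full inhibition = tetraoctylammonium bromide control wells; nearly all actives have a fitted effect of over 70% in size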
Outline: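 qHTS, 1536-well; lymphoblastoid cells, 24 hr compound, 37 C; ATP by CellTiter-Glo, 30 min RT; luminescence; Hill-fit AC50.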

[4] = Cell Viability - LYMP1-003 - Assay at 40 hr (AID 964); also: % is scaled to controls: 0 for no effect and ±100 for the full control effect; nearly all actives have a fitted effect of over 60% in size
Outline: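 LYMP1-003 human lymphoblastoid cells, 2500/well, preincubated 5 h at 37 C, then treated with compound for 40 h at 37 C. Intracellular ATP read by CellTiter-Glo luminescence after 30 min at room temperature; AC50 from Hill-equation fits.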

[5] = Cell Viability - LYMP2-004 (AID 966);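 also: plate controls were DMSO only for no effect and tetraoctylammonium bromide control for full effect; nearly all actives have a fitted effect of over 65% in size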
Outline: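 Lymphoblastoid LYMP2-004 cells, 2500 per well, were preincubated for 5 hr and then treated with compound for 24 h at 37 C in complete medium. Viability was read as cellular ATP by CellTiter-Glo luminescence, and AC50 values were taken from Hill fits to concentration-response data.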

[6] = Cell Viability - LYMP2-015 (AID 971);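 also: 0% = DMSO only and full effect = 92 µM tetraoctylammonium bromide; nearly all actives have a fitted effect of over 55% in size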
Outline: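 LYMP2-015 human lymphoblastoid cells (2500/well) in complete medium, compound-treated 24 h at 37 C; viability read as cellular ATP by CellTiter-Glo luminescence after 30 min at room temperature. AC50 from Hill-equation fits of qHTS concentration-response data.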

[7] = Cell Viability - LYMP2-017 (AID 972); also: % is scaled to controls: 0 for no effect and ±100 for the full control effect; nearly all actives have a fitted effect of over 55% in size
Outline: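 LYMP2-017 human lymphoblastoid cells (2500/well) settled 5 hr at 37 C, then exposed to compound 24 hr at 37 C in complete medium. Viability taken as intracellular ATP by CellTiter-Glo luminescence after 30 min at RT; AC50 from Hill fits.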

[8] = Cell Viability - LYMP2-025 (AID 976);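 also: plate controls were DMSO only for no effect and tetraoctylammonium bromide control for full effect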
Outline: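 Human lymphoblastoid LYMP2-025 cells, 2500/well, exposed 24 h at 37 C in complete medium in 1536-well qHTS. Viability as cellular ATP by CellTiter-Glo luminescence; AC50 from Hill fits of concentration-response data.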

[9] = Cell Viability - LYMP2-006 (AID 978); also: % is scaled to controls: 0 for no effect and ±100 for the full control effect; nearly all actives have a fitted effect of over 60% in size
Outline: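 Concentration-dependent loss of intracellular ATP in a human lymphoblastoid line after 24 hr treatment at 37 C was measured by CellTiter-Glo luminescence, with AC50 values obtained from standard Hill-equation modelling.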

[10] = Cell Viability - LYMP2-010 (AID 981); also: % is scaled to controls: 0 for no effect and ±100 for the full control effect; nearly all actives have a fitted effect of over 55% in size
Outline: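 Human lymphoblastoid LYMP2-010 cells (2500/well) treated 24 h at 37 C in complete medium; viability read as intracellular ATP by CellTiter-Glo luminescence. AC50 from Hill fits of concentration-response data; tetraoctylammonium bromide positive control.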

[11] = Cell Viability - LYMP2-012 (AID 982)
[12] = Cell Viability - LYMP2-014 (AID 983);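 also: plate controls were DMSO only for no effect and 92 µM tetraoctylammonium bromide for full effect; nearly all actives have a fitted effect of over 50% in size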
Outline: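 LYMP2-014 human lymphoblastoid cells, 2500/well, treated 24 h at 37 C in complete medium; viability by CellTiter-Glo ATP luminescence after 30 min at room temperature. AC50 from Hill fits of qHTS concentration-response; tetraoctylammonium bromide positive control.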

[13] = Cell Viability - LYMP2-022 (AID 987)
Outline: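 LYMP2-022 lymphoblastoid cells (2500/well, complete medium) were treated with compounds for 24 hours at 37 C; intracellular ATP was then read by CellTiter-Glo luminescence after 30 min at room temperature. AC50 values were derived from Hill-equation fits.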

[14] = molecular target: Thyroid hormone receptor beta (Homo sapiens) (UniProt P10828); experiment: qHTS assay for small molecule agonists of thyroid hormone receptor beta signaling (AID 588545; calls by dose curve)
Thyroid hormone receptor beta (Homo sapiens), sequence (P10828 whole entry, looked up): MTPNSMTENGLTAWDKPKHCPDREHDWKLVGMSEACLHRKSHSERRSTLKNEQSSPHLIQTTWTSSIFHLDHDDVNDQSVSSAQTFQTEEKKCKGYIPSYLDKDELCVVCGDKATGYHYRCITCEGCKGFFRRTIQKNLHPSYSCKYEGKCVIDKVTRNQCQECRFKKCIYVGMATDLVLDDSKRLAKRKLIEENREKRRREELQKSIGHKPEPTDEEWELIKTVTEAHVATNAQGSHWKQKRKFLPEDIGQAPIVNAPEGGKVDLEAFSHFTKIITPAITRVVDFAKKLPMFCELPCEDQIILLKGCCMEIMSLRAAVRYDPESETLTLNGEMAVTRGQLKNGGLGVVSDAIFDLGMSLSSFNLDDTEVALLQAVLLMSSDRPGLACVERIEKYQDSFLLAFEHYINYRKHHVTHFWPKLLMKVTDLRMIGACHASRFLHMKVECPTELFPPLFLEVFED
Outline: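 Agonist activity was read as beta-lactamase CCF4 fluorescence (405 ex, 460/530 em), scaled between DMSO (0%) and 10 nM T3 (100%), then Hill-fitted for EC50 and efficacy. HEK 293 TR-UAS-bla cells in 2% charcoal/dextran FBS medium were exposed 18 h at 37 C.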

[15] = qHTS assay for small molecule antagonists of retinoid X receptor alpha signaling (AID 588546; active = well fitted inhibition curve with a large enough effect in the signal ratio, with a control signal flat, not every such curve was filed as active; the % refers to the signal ratio;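 also: cells stimulated with 9-cis-retinoic acid as agonist; % is scaled to controls: 0 for no effect and ±100 for the full control effect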); conditions: HEK293T RXRa-UAS-bla, beta-lactamase ratio, antagonist mode; measured here: W530 green channel, cytotoxicity proxy
Outline: (§1)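 Beta-lactamase reporter inhibition, read as CCF4 fluorescence ratio (ex 405, em 460/530 nm) after 2 h at RT. HEK293T UAS-bla cells, 2500/well, were stimulated with 9-cis-RA at 500 or 100 nM final alongside test compound for 18 h at 37 C.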

[16] = molecular target: Retinoic acid receptor RXR-alpha (Homo sapiens) (UniProt P19793); experiment: as above; conditions: HEK293T RXRa-UAS-bla, beta-lactamase ratio, antagonist mode
Retinoic acid receptor RXR-alpha (Homo sapiens), sequence (P19793 whole entry, looked up): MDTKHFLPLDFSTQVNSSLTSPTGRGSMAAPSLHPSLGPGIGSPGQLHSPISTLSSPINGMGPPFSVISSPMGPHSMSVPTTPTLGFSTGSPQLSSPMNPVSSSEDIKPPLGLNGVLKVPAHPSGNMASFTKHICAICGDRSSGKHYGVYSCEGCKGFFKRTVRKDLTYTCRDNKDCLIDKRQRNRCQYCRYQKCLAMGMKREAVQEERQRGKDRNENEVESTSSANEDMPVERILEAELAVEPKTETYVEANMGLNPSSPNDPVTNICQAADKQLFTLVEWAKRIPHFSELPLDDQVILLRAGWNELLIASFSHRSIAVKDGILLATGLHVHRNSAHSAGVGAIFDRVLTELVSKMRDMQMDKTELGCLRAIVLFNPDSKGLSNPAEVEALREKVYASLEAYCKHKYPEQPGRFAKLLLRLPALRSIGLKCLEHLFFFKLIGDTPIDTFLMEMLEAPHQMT
Outline: as §1

[17] = molecular target: Thyroid hormone receptor beta (Homo sapiens) (UniProt P10828); experiment: qHTS assay for small molecule antagonists of thyroid hormone receptor beta signaling (AID 588547; active = well fitted inhibition curve with a large enough effect in the signal ratio, with a control signal flat, not every such curve was filed as active; the % refers to the signal ratio;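 also: cells stimulated with 0.4 nM T3 agonist during compound exposure; % is scaled to controls: 0 for no effect and ±100 for the full control effect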); conditions: TR-UAS-bla HEK293, beta-lactamase ratio, antagonist mode, 18 h
Outline: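 Inhibition of T3-driven (0.4nM final) beta-lactamase reporter activity was measured over 0.59 nM to 92 uM compound after 18 h at 37 C. The cells were GripTite HEK293 TR-UAS-bla in charcoal/dextran-stripped serum, with CCF4 ratio read-out and IC50 from Hill fits.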

[18] = molecular target: Voltage-gated inwardly rectifying potassium channel KCNH2 (Homo sapiens) (UniProt Q12809); experiment: qHTS Assay for Small Molecule Inhibitors of the Human hERG Channel Activity (AID 588834);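 also: top concentration of the series differs between compounds; % is scaled to controls: 0 for no effect and ±100 for the full control effect; lower thallium flux fluorescence means stronger hERG block; nearly all actives have a fitted effect of over 50% in size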
Voltage-gated inwardly rectifying potassium channel KCNH2 (Homo sapiens), sequence (Q12809 whole entry, looked up): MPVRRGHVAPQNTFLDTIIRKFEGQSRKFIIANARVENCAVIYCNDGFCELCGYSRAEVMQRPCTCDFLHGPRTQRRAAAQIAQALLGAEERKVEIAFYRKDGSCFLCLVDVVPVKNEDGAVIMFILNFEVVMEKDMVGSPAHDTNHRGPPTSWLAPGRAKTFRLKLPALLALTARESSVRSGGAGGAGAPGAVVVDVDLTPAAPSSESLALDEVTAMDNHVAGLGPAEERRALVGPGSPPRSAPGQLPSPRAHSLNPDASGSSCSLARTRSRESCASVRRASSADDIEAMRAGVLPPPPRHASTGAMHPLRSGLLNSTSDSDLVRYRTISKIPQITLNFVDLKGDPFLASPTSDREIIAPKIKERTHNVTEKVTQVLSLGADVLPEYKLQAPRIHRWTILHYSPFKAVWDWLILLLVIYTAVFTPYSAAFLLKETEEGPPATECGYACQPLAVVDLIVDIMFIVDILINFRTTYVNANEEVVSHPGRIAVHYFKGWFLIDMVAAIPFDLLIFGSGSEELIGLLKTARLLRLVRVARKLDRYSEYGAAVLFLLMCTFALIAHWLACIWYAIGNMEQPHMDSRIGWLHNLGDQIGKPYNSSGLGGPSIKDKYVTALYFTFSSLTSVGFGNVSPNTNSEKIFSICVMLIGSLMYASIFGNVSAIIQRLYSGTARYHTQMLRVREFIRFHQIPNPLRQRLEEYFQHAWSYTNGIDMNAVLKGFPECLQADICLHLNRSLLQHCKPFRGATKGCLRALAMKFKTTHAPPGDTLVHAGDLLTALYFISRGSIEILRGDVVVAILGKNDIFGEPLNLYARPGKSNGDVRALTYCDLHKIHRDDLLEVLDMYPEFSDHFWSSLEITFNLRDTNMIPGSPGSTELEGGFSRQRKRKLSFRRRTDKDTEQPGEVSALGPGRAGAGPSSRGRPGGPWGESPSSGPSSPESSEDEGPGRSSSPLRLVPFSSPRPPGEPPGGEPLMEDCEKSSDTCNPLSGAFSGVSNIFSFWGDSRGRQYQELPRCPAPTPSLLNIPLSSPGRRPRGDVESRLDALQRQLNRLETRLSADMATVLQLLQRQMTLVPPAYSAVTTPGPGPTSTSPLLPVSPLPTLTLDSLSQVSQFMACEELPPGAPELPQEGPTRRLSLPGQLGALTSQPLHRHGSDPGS
Outline: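 Measured: FluxOR fluorescence after thallium stimulation in U2OS cells transduced with hERG by baculovirus. Compounds pre-incubated around 10 min; medium Opti-MEM with 2% FCS. AC50 from Hill equation.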

[19] = qHTS assay for small molecule agonists of retinoid X receptor alpha signaling (AID 588544; calls by dose curve); conditions: HEK293T RXRa-UAS-bla, beta-lactamase reporter, 18 h; 530 nm emission
[20] = molecular target: Retinoic acid receptor RXR-alpha (Homo sapiens) (UniProt P19793); experiment: as above

NNC(N)=S
inactive: Potency [1] | Potency [2] | Potency [3] | Potency [4] | Potency [5] | Potency [6] | Potency [7] | Potency [8] | Potency [9] | Potency [10] | Potency [11] | Potency [12] | Potency [13] | Potency [14] | max response [16] 9.82% | activity change % (negative = inhibition) [17] 4.76% | Potency [18]
6.4%: max response [15]

Cc1ccc(N)cc1N
-0.584% and 0.527%: max response [15]
inactive: Potency [1] | Potency [3] | Potency [4] | Potency [5] | Potency [6] | Potency [7] | Potency [8] | Potency [9] | Potency [10] | Potency [11] | Potency [12] | Potency [13] | outcome [20] | Potency [14] | max response [16] 9.25% and -0.891% | activity change % (negative = inhibition) [17] 0.49% and -2.4% | Potency [18]
-4.9% and 16.6%: max response [19]

COc1ccccc1N
inactive: Potency [1] | Potency [2] | Potency [3] | Potency [4] | Potency [5] | Potency [6] | Potency [7] | Potency [8] | Potency [9] | Potency [10] | Potency [11] | Potency [12] | Potency [13] | outcome [20] | Potency [14] | Potency [18]
-8.71%: max response [19]

O=C(O)C(Cl)Br (configuration not stated)
-0.567%: max response [19]
-6.53%: max response [15]
inactive: Potency [1] | Potency [2] | Potency [3] | Potency [4] | Potency [5] | Potency [6] | Potency [7] | Potency [8] | Potency [9] | Potency [10] | Potency [11] | Potency [12] | Potency [13] | outcome [20] | max response [16] 0.341% | activity change % (negative = inhibition) [17] 7.08% | Potency [18]

c1ccc(C2CO2)cc1 (configuration not stated)
-9.84%: max response [15]
inactive: Potency [1] | Potency [2] | Potency [3] | Potency [4] | Potency [6] | Potency [7] | Potency [8] | Potency [9] | Potency [10] | Potency [11] | Potency [12] | Potency [13] | outcome [20] | max response [16] 32.3% | Potency [18]
-3.27%: max response [19]

ClC(Cl)c1ccccc1
4.33%: max response [15]
inactive: Potency [1] | Potency [2] | Potency [3] | Potency [4] | Potency [5] | Potency [6] | Potency [7] | Potency [8] | Potency [9] | Potency [10] | Potency [11] | Potency [12] | Potency [13] | outcome [20] | Potency [14] | max response [16] 0.971% | activity change % (negative = inhibition) [17] -1.09% | Potency [18]
1.37%: max response [19]

CCC[N+](=O)[O-]
-16.6%: max response [19]
inactive: Potency [1] | Potency [2] | Potency [3] | Potency [4] | Potency [5] | Potency [6] | Potency [7] | Potency [8] | Potency [9] | Potency [10] | Potency [11] | Potency [12] | Potency [13] | outcome [20] | Potency [14] | activity change % (negative = inhibition) [17] -9.22% | Potency [18]

S=C1NCCN1
inactive: Potency [1] | Potency [2] | Potency [3] | Potency [4] | Potency [5] | Potency [6] | Potency [7] | Potency [8] | Potency [9] | Potency [10] | Potency [11] | Potency [12] | Potency [13] | outcome [20] | Potency [14] | max response [16] -12.1% and 9.5% | activity change % (negative = inhibition) [17] -23.2% and -6.83% | Potency [18]
-9.74% and -4.86%: max response [19]
-7.1% and 12.2%: max response [15]

Clc1ccc(Cl)c(Cl)c1
inactive: Potency [1] | Potency [2] | Potency [3] | Potency [4] | Potency [5] | Potency [6] | Potency [7] | Potency [8] | Potency [9] | Potency [10] | Potency [11] | Potency [12] | Potency [13] | outcome [20] | Potency [14] | max response [16] 7.63% and -21.3% | activity change % (negative = inhibition) [17] -0.795% and 9.45% | Potency [18]
10.3% and -7.29%: max response [15]
-7.44% and -24%: max response [19]

CC1CC(=O)O1 (configuration not stated)
inactive: Potency [1] | Potency [2] | Potency [3] | Potency [4] | Potency [5] | Potency [6] | Potency [7] | Potency [8] | Potency [9] | Potency [10] | Potency [11] | Potency [12] | Potency [13] | outcome [20] | Potency [14] | max response [16] 4.5% | Potency [18]
-1.73%: max response [15]
-12.1%: max response [19]

CCCCOC(C)=O
6.81%: max response [19]
inactive: Potency [1] | Potency [2] | Potency [3] | Potency [4] | Potency [5] | Potency [6] | Potency [7] | Potency [8] | Potency [9] | Potency [10] | Potency [11] | Potency [12] | Potency [13] | outcome [20] | Potency [14] | max response [16] 10.8% | activity change % (negative = inhibition) [17] 1.15% | Potency [18]
-8.9%: max response [15]

Cc1ccc(N)cc1Cl
-6.83%: max response [15]
inactive: Potency [1] | Potency [2] | Potency [3] | Potency [4] | Potency [5] | Potency [6] | Potency [7] | Potency [8] | Potency [9] | Potency [10] | Potency [11] | Potency [12] | Potency [13] | outcome [20] | Potency [14] | max response [16] -11.5% | activity change % (negative = inhibition) [17] -8.08% | Potency [18]
-18.1%: max response [19]

O=[N+]([O-])c1cccc2c([N+](=O)[O-])cccc12
inactive: Potency [1] | Potency [2] | Potency [3] | Potency [4] | Potency [5] | Potency [6] | Potency [7] | Potency [8] | Potency [9] | Potency [10] | Potency [11] | Potency [12] | Potency [13] | outcome [20] | Potency [14] | max response [16] 7.28% | activity change % (negative = inhibition) [17] -3.1% | Potency [18]
-12.9%: max response [15]
-11.5%: max response [19]

O=C(O)CCl
-10.2%: max response [19]
1.14%: max response [15]
inactive: Potency [1] | Potency [2] | Potency [3] | Potency [4] | Potency [5] | Potency [6] | Potency [7] | Potency [8] | Potency [9] | Potency [10] | Potency [11] | Potency [12] | Potency [13] | outcome [20] | Potency [14] | max response [16] -2.41% | activity change % (negative = inhibition) [17] -0.364% | Potency [18]
